Source: PubChem
TIM10 inh = growth inhibitors of isogenic TIM10 control yeast, primary screen, counter-screen for tim10-1 yeast inhibitor project, luminescence, uHTS; S. cerevisiae TIM10 strain growth, BacTiter-Glo luminescence, 24 h; inhibition, % at 10 µM; 330,000 tested, 1.4% active; AID 463195, 2010;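 active means inhibition of 40% or more at the single tested concentration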;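 further: wild-type TIM10 isogenic control strain grown at permissive 25 °C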
NALP1 inh = NALP1 inflammasome inhibitors in reconstituted yeast, colorimetric, S. cerevisiae, triplicate retest | S. cerevisiae NALP1/ASC/caspase-1 growth, X-gal OD620, 72 h | inhibition, % at 10 µM | 280,000 tested, 0.61% active | AID 2071, 2009; in the data active means inhibition mostly above about 24%, no sharp cut-off; inactive means mostly below about 32%
tim23-1 inh = growth inhibitors of tim23-1 mutant yeast, primary screen, luminescence, uHTS | S. cerevisiae tim23-1 growth, BacTiter-Glo luminescence, 24 h | AID 463212, 2010 | inhibition, % at 20 µM | 330,000 tested, 1.3% active;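 active means growth inhibition of the mutant yeast at or above 50%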;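 further: temperature-sensitive mutant grown at 25 °C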
PfHsp90 set2 = growth inhibition of PfHsp90-expressing yeast, primary screen, antimalarial PfHsp90 inhibitor project, S. cerevisiae, BacTiter-Glo luminescence, single point, set 2. BacTiter-Glo ATP, 48 h; yeast lacking PDR1 and PDR3 efflux regulators. 310,000 tested, 0.32% active. inhibition, % at 9.4 µM;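 active means every replicate shows inhibition above about 80%, whatever the replicate mean, limit read from the data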
tim10-1 inh = growth inhibitors of tim10-1 mutant yeast, primary screen, luminescence, uHTS. S. cerevisiae tim10-1 ts strain growth, BacTiter-Glo, 24 h. inhibition, % at 20 µM. 330,000 tested, 2.2% active;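 active means inhibition of at least 40%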;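 further: mutant grown at 25 °C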
NLRP3 yeast inh = NALP3 inflammasome inhibitors in reconstituted yeast, primary screen, luminescence, uHTS; inhibition, % at 10 µM; Yeast reconstituted NLRP3/ASC/caspase-1, beta-gal luminescence, 24 h; 330,000 tested, 0.39% active;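 active means inhibition of 50% or more; inactive means inhibition below 50%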
Hits are given with their value; 0 = inactive; - = no result given. Hits are enriched below; roughly 4.2% of the tested compounds scored in any of these assays.

SMILES	TIM10 inh	NALP1 inh	tim23-1 inh	PfHsp90 set2	tim10-1 inh	NLRP3 yeast inh
COc1ccc(CNCCC(c2ccccc2)c2ccc3c(c2)OCO3)cc1 (stereo not given)	0	27	0	0	0	0
CN1C(=O)c2ccc(C(=O)Nc3ccccc3O)cc2C1=O	0	0	0	0	0	0
CC(C)n1nccc1N(Cc1ccc(Br)cc1)S(=O)(=O)c1ccccc1	0	0	0	0	0	0
CCn1c(-c2cc(-c3cc(C)ccc3C)nc3ccccc23)n[nH]c1=S	0	0	0	0	0	0
CN(C)CCNC=C(C(=O)Nc1ccc(Cl)cc1Cl)C(=O)Nc1ccc(Cl)cc1Cl	0	80	0	-	0	0
OC1(c2ccc3c(c2)OCO3)CCN(Cc2ccccn2)CC1	0	30	0	0	0	0
O=C(O)c1ccc(N/N=C/c2ccc(-c3cccc(Cl)c3)o2)cc1	0	-	0	104.4	0	0
CC[n+]1ccc(/C=C/c2ccc(N(C)C)cc2)c2ccccc21	-	45	-	0	-	-
CCn1c(Cc2ccccc2)nnc1SCC(=O)Nc1ccccc1F	0	33	0	0	0	0
COC(=O)c1cc(CNC(=O)c2sccc2-c2ccccc2)ccc1OC	0	0	0	0	0	0
CCn1cc(C(=O)OCC(=O)Nc2ccc(C(C)C)cc2)c(=O)c2ccc(C)nc21	0	25	0	0	0	0
C#CC(C)OC(=O)Nc1cnccc1C(F)(F)F (stereo not given)	0	0	0	0	0	0
Cc1onc(-c2ccccc2)c1C(=O)NC(=S)NNC(=O)c1ccccc1O	0	0	0	101	0	0
CCCCn1c(N)c(N(CCOC)C(=O)CN(C)S(=O)(=O)c2ccc(C)cc2)c(=O)[nH]c1=O	0	-	0	0	0	0
CN1CCN(C(=O)/C=C/c2ccc(C#N)cc2)CC1	0	0	0	0	0	0
Cc1ccc(-c2onc3ccc(C(=O)/C=C/N(C)C)cc23)cc1	0	0	0	119	0	0
O=c1c2ccccc2nc2n1C(CBr)CN2 (stereo not given)	0	-	0	0	0	0
Cc1cc(=O)n(C)c(=O)n1CCCCOc1ccc([N+](=O)[O-])cc1	0	49.9	0	0	0	0
CN(c1ccccc1)S(=O)(=O)c1ccc(NC(=S)NC(=O)c2ccccc2)cc1	0	0	0	0	0	0
O=C(Nc1nccs1)c1ccc(-c2ccc([N+](=O)[O-])cc2)o1	-	32	-	0	-	-
O=c1c2ccccc2c(C=Nc2ccccc2O)c(O)n1-c1nccs1	0	0	0	0	0	0
O=C(Nc1ccccc1Cl)C1CCN(S(=O)(=O)c2cccc3nonc23)CC1	0	37	0	0	0	0
CCc1nn(CC(=O)N2CCCCCC2)c(=O)c2cc3ccccc3n12	0	0	0	0	0	0
COc1cc(CC(=O)OCC(=O)NC2CCCCCC2)cc(OC)c1OC	0	-	0	0	0	0
O=C(OCC(=O)N1CCN(C(=O)c2ccco2)CC1)c1cc(-c2ccccc2)nc2ccccc12	0	0	0	101	0	0
SMILES	TIM10 inh	NALP1 inh	tim23-1 inh	PfHsp90 set2	tim10-1 inh	NLRP3 yeast inh
Cc1ccc(C(=O)NCc2ccccn2)cc1S(=O)(=O)N1CCOCC1	0	-	0	0	0	0
CC1CCCCC12NC(=O)N(CC(=O)Nc1ccccc1-c1ccccc1)C2=O (stereo not given)	0	37	0	0	0	0
COc1ccc(C(=O)c2c(NC(C)=O)sc3c2CCN(C(=O)OC(C)(C)C)C3)cc1	0	44.1	0	0	0	0
Cc1nc(NC(=S)NC(=O)c2cccs2)ccc1Br	0	0	0	0	0	0
O=C(CCl)NNC(=O)c1c(O)c2ccccc2[nH]c1=O	0	0	0	0	0	0
O=C(CN1CCN(Cc2cccc3ccccc23)CC1)NCCc1ccccc1	0	26.6	0	0	0	0
CCOC(=O)N1CCN(c2ncnc3scc(-c4ccccc4)c23)CC1	0	0	0	0	0	0
COC(=O)C(C)n1cnc2c(nnn2-c2cccc(OC)c2)c1=O (stereo not given)	0	0	0	0	0	0
O=C1/C(=C/c2ccccc2)CCCc2ccccc21	0	57	0	-	0	0
CN(Cc1ccccc1)S(=O)(=O)c1ccc(NC(=O)c2ccccc2C(=O)O)cc1	0	-	0	0	0	0
COc1ccc(S(=O)(=O)NCC(c2ccc(F)cc2)N2CCOCC2)cc1Br (stereo not given)	0	-	0	0	0	0
O=C(CN(Cc1ccc(F)cc1)C(=O)CNS(=O)(=O)c1ccc(Cl)cc1)NCC1CCCO1 (stereo not given)	0	0	0	0	0	0
CC1=C(C(=O)OCC2CCCO2)C(c2ccc(F)cc2)NC(=O)N1 (stereo not given)	0	41	0	0	0	0
O=[N+]([O-])c1ccc(O)c(C2CCCCC2)c1	-	-	-	108.0	-	-
CN(C)CCNc1ncnc2c1sc1nc(-c3ccccc3)c3c(c12)CCCC3	0	45	0	0	0	0
COc1ccccc1C(CNC(=O)c1ccc(S(=O)(=O)N2CCCCC2)cc1)N(C)C (stereo not given)	0	-	0	0	0	0
CCOc1ccccc1NC(=O)C(CC(C)C)NC(=O)C1CCC(C)CC1 (stereo not given)	0	42.9	0	0	0	0
Cc1cc(C)n(CCC(=O)N/N=C/c2ccc(O)cc2)n1	0	0	0	0	0	0
CN(C)C(C)(C)C#CCC(c1ccccc1)c1ccccc1	0	64	0	0	0	0
Cc1cc(N=Nc2ccccc2C(=O)O)c(C)c(C)c1O	0	0	0	100	0	0
Cc1nc(-c2ccccc2)nc(Cl)c1Cl	0	33.3	0	0	0	0
CC(=O)n1c2ccccc2c2nc3ccccc3nc21	0	30.4	0	0	0	0
OC(COc1ccc2ccccc2c1)CN1CCN(c2ccc(F)cc2)CC1 (stereo not given)	0	44	0	0	0	0
COC(=O)C1(C(C[N+](=O)[O-])c2ccc(C)cc2)C(=O)NCC1c1ccco1 (stereo not given)	0	46	0	-	0	0
Cc1cc(N2CCN(C(=O)c3ccco3)CC2)n2ncc(-c3ccccc3)c2n1	0	0	0	124	0	0
CCOc1cc(S(=O)(=O)NC2CCCCCC2)ccc1F	0	0	0	108	0	0
C/C(CC(=O)Nc1ccc(Cl)c(C(F)(F)F)c1)=N\NC(=O)c1cccc(O)c1	0	0	0	0	0	0
